Experimental data reported in PubChem BioAssay (Tox21).
Results filed as inconclusive are left out. Activity calls are given as the source filed them. Unless noted, calls come from the whole dose curve; as a rule, active = well fitted curve in the direction sought with a large enough effect in the repeat runs; inconclusive = weak or mixed curves; inactive = no such curve, though single readings can be large; an effect the other way counts as inactive or inconclusive.

Legend:
[1] = qHTS assay to identify small molecule agonists of the peroxisome proliferator-activated receptor delta (PPARd) signaling pathway - cell viability counter screen (AID 743211); note: nearly all actives have a fitted effect of over 55% in size
Procedure, shortened: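 PPARd-bla HEK293H cells (3000/well) were pre-incubated 5 h at 37 C, then exposed to compound for 17 h at 37 C. After 2 h with LiveBLAzer substrate, CellTiter-Glo was added to the same wells; luminescence read after 30 min at room temperature.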

[2] = biological target: Peroxisome proliferator-activated receptor delta (Homo sapiens) (UniProt Q03181); test: qHTS assay to identify small molecule agonists of the peroxisome proliferator-activated receptor delta (PPARd) signaling pathway (AID 743212; calls by dose curve)
Procedure, shortened: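 Quantitative high-throughput agonist screen in a HEK293H beta-lactamase reporter line under UAS control. Compounds in DMSO, at 37 C. Fluorescence read after 2 h with FRET substrate at room temperature.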

[3] = qHTS assay to identify small molecule antagonists of the peroxisome proliferator-activated receptor delta (PPARd) signaling pathway - cell viability counter screen (AID 743213); note: nearly all actives have a fitted effect of over 50% in size
Procedure, shortened: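 PPARd-bla HEK293H cells (3000/well) got compound plus 300 nM L165041 agonist for 17 h at 37 C. Viability in the same wells came from CellTiter-Glo luminescence after 30 min at room temperature.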

[4] = biological target: Peroxisome proliferator-activated receptor delta (Homo sapiens) (UniProt Q03181); test: qHTS assay to identify small molecule antagonists of the peroxisome proliferator-activated receptor delta (PPARd) signaling pathway (AID 743215; active = well fitted inhibition curve with a large enough effect in the signal ratio in the repeat runs, not every such curve was filed as active; the % refers to the signal ratio;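 note: cells stimulated with agonist L165041 at 300 nM final during compound exposure; series mostly up to about 62 µM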)
Procedure, shortened: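 Antagonist-mode beta-lactamase reporter screen: HEK293H cells with UAS-bla under PPARd control, stimulated by 300 nM L165041 (final) alongside test compound for 17 h at 37 C, then FRET fluorescence after 2 h substrate incubation.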

[5] = qHTS assay to identify small molecule agonists of the farnesoid-X-receptor (FXR) signaling pathway - cell viability counter screen (AID 743218); note: nearly all actives have a fitted effect of over 45% in size
Procedure, shortened: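 In GeneBLAzer FXR-UAS-bla HEK 293T cells, compounds act for 16 h at 37 C. Cell viability is then scored in the reporter wells by CellTiter-Glo, 30 min at RT, luminescence.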

[6] = qHTS assay to identify small molecule antagonists of the farnesoid-X-receptor (FXR) signaling pathway - cell viability counter screen (AID 743221; active = well fitted cell-killing curve with a large enough effect in the repeat runs, not every such curve was filed as active; note: nearly all actives have a fitted effect of over 50% in size)
Procedure, shortened: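 GeneBLAzer FXR-UAS-bla HEK 293T cells, compound plus chenodeoxycholic acid (50 uM final), 16 h at 37 C. CellTiter-Glo added to the same wells after the beta-lactamase read; luminescence read after 30 min at room temperature as viability.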

[7] = biological target: Vitamin D3 receptor (Homo sapiens) (UniProt P11473); test: qHTS assay to identify small molecule antagonists of the vitamin D receptor (VDR) signaling pathway (AID 743223; active = well fitted inhibition curve with a large enough effect in the signal ratio in the repeat runs, not every such curve was filed as active; the % refers to the signal ratio)
Procedure, shortened: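 VDR-bla cells were treated with compound plus 3 nM final 1alpha,25-dihydroxyvitamin D3 for 16 h at 37C. Beta-lactamase reporter read by B/G FRET substrate fluorescence after 2 h at room temperature. qHTS format.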

[8] = qHTS assay to identify small molecule agonists of the vitamin D receptor (VDR) signaling pathway - cell viability counter screen (AID 743224); note: series mostly up to about 63 µM; nearly all actives have a fitted effect of over 50% in size
Procedure, shortened: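 VDR-bla cell line, quantitative HTS format; 16 h compound incubation (37C, 5% CO2); ATP-based CellTiter-Glo luminescence measured in the reporter assay wells.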

[9] = qHTS assay to identify small molecule antagonists of the vitamin D receptor (VDR) signaling pathway - cell viability counter screen (AID 743225); note: nearly all actives have a fitted effect of over 50% in size
Procedure, shortened: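 VDR-UAS-bla HEK 293T cells were plated and incubated 4 h at 37C, then dosed with compound plus 3 nM (final) 1-alpha,25-dihydroxyvitamin D3 for 16 h. After the 2 h beta-lactamase read, viability in the same wells was read as CellTiter-Glo luminescence after 30 min at room temperature.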

[10] = qHTS assay to identify small molecule agonists of the NFkB signaling pathway - cell viability counter screen (AID 1159515; calls by dose curve; note: series mostly up to about 61 µM; nearly all actives have a fitted effect of over 55% in size)
Procedure, shortened: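 Viability in NFkB-bla ME-180 cells was measured by CellTiter-Glo luminescence, 30 min room temperature, in wells already treated 5 hr with compounds and read for reporter FRET.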

[11] = qHTS assay to identify small molecule agonists of the endoplasmic reticulum stress response signaling pathway - cell viability counter screen (AID 1159517; calls by dose curve)
Procedure, shortened: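 Counter-screen wells were identical to the reporter wells. Cells were plated at 1,500 per well and dosed for 5 hr, then read for luminescence 30 min after CellTiter-Glo addition.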

[12] = qHTS assay to identify small molecule antagonists of the retinoid-related orphan receptor gamma (ROR-gamma) signaling pathway - cell viability counter screen (AID 1159520); note: nearly all actives have a fitted effect of over 50% in size
Procedure, shortened: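 Tet-on ROR gamma CHO cells were given compounds for 2 hr, then doxycycline hyclate at 1 uM final, and incubated 16 hr at 37 C. Viability was measured as ATP content by CellTiter-Glo luminescence.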

[13] = biological target: Nuclear receptor ROR-gamma (Homo sapiens) (UniProt P51449); test: qHTS assay to identify small molecule antagonists of the retinoid-related orphan receptor gamma (ROR-gamma) signaling pathway (AID 1159521)
Procedure, shortened: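 Tet-on ROR-gamma CHO cells with ROR response element-luciferase reporter; compounds added 2 hr before 1 uM doxycycline induction, then 16 hr at 37 C. Antagonism scored as decreased ONE-Glo luminescence.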

[14] = qHTS assay to identify small molecule agonists of the AP-1 signaling pathway (AID 1159526; calls by dose curve)
[15] = biological target: Vitamin D3 receptor (Homo sapiens) (UniProt P11473); test: qHTS assay to identify small molecule agonists of the vitamin D receptor (VDR) signaling pathway (AID 743222; calls by dose curve)
Procedure, shortened: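 Agonist activity measured in VDR-bla reporter cells. Exposure 16 h, 37C, 5% CO2; detection by B/G FRET substrate, 2 h RT.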

[16] = qHTS assay to identify small molecule agonists of the endoplasmic reticulum stress response signaling pathway (AID 1159516; active = well fitted activation curve with a large enough effect in the signal ratio in the repeat runs, not every such curve was filed as active; the % refers to the signal ratio)
Procedure, shortened: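 ER stress element reporter (bla) in HeLa. 1,500 cells/well, overnight attachment; 5 hr compound; 2 hr RT substrate; dual-emission fluorescence.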

[17] = biological target: Bile acid receptor (Homo sapiens) (UniProt Q96RI1); test: qHTS assay to identify small molecule antagonists of the farnesoid-X-receptor (FXR) signaling pathway (AID 743217; active = well fitted inhibition curve with a large enough effect in the signal ratio in the repeat runs, not every such curve was filed as active; the % refers to the signal ratio)
Procedure, shortened: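 Beta-lactamase reporter under UAS control in HEK 293T cells; compound exposure 16 h at 37 °C in the presence of chenodeoxycholic acid (50 uM final); signal from B/G FRET substrate after 2 h at room temperature.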

[18] = biological target: Bile acid receptor (Homo sapiens) (UniProt Q96RI1); test: qHTS assay to identify small molecule agonists of the farnesoid-X-receptor (FXR) signaling pathway (AID 743220; active = well fitted activation curve with a large enough effect in the signal ratio in the repeat runs, not every such curve was filed as active; the % refers to the signal ratio)
Procedure, shortened: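 Beta-lactamase reporter under UAS control in GeneBLAzer FXR HEK 293T cells (5000/well) measured with LiveBLAzer FRET substrate after 2 h at room temperature. Compound exposure lasted 16 h at 37C.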

[19] = qHTS assay to identify small molecule agonists of the AP-1 signaling pathway - cell viability counter screen (AID 1159525; calls by dose curve; note: nearly all actives have a fitted effect of over 55% in size)
Procedure, shortened: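 AP-1-bla ME-180 cells in Opti-MEM with 0.5% dialyzed FBS, compound exposure 5 h at 37 C in 15-point titration. Viability read in the same wells as ATP content by CellTiter-Glo luminescence, normalised to tetra-n-octylammonium bromide and DMSO controls.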

Measured: Potency

Vitamin D3 receptor (Homo sapiens), sequence (P11473 whole entry, looked up): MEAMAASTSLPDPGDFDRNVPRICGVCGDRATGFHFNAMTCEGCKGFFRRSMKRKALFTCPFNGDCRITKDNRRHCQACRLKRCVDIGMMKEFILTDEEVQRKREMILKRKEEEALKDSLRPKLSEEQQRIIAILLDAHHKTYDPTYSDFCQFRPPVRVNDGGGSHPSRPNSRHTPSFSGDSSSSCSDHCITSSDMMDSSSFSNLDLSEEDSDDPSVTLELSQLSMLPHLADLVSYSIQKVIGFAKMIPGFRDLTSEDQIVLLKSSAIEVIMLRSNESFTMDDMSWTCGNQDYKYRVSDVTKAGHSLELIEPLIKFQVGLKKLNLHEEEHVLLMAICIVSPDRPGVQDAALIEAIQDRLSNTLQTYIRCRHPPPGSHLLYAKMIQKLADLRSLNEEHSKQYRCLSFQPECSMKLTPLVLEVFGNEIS
Peroxisome proliferator-activated receptor delta (Homo sapiens), sequence (Q03181 whole entry, looked up): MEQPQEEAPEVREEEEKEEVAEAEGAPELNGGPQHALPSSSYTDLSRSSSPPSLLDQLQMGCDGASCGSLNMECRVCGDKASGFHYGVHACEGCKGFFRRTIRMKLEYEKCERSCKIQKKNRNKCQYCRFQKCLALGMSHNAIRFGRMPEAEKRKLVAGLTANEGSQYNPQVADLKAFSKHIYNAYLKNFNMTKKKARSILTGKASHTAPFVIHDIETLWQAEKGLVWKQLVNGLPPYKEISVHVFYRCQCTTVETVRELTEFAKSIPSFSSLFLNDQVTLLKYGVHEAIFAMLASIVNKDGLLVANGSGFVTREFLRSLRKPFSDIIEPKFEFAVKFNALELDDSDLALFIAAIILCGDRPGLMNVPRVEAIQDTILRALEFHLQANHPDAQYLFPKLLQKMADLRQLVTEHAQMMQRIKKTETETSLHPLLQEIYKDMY
Bile acid receptor (Homo sapiens), sequence (Q96RI1 whole entry, looked up): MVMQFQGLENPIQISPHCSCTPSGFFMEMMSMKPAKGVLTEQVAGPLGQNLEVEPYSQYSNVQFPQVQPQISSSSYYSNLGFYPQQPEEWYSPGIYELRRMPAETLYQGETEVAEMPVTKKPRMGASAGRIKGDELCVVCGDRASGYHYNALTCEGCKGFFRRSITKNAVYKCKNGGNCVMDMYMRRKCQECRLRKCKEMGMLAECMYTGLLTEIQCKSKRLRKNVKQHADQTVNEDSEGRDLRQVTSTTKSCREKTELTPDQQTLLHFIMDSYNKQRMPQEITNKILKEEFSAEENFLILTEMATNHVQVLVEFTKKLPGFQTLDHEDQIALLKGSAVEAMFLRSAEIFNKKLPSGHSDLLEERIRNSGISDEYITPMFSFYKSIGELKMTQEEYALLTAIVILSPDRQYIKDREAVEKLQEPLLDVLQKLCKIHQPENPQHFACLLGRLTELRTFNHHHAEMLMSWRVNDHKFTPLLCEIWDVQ

NC/C=C/C(=O)O
not listed: [15] | [16] | [17] | [18] | [19]
inactive: all other assays above

CCCCCCCCCCCCOCCOS(=O)(=O)O
inactive: [5] | [15] | [10] | [16] | [11] | [12] | [13]

CCOC(=O)C1CC(=O)C(=C(O)C2CC2)C(=O)C1 (stereo not given)
not listed: [16] | [19]
inactive: all other assays above

CC(=O)N[C@@H](CC(C)C)C(=O)O
not listed: [3] | [4] | [13] | [17]
inactive: all other assays above

CC(C)CCCCCCc1ccc(OCCOCCO)cc1
not listed: [2] | [4] | [6] | [7] | [13] | [17] | [18]
inactive: all other assays above

O=C1CCN(c2ccccc2)N1
inactive: [1] | [3] | [17] | [18] | [6] | [10] | [16] | [12] | [13] | [19]

COc1nc(C)nc(NC(=O)NS(=O)(=O)c2ccccc2OCCCl)n1
not listed: [7] | [13]
inactive: all other assays above

CC1=CC(=O)CC(C)(C)C1=O
not listed: [13] | [17] | [18]
inactive: all other assays above

NC1=NCC2c3ccccc3Cc3ccccc3N12 (stereo not given)
not listed: [2] | [4] | [15] | [16] | [17] | [18] | [19]
inactive: all other assays above
